Source: the supplement of paper PMC8975748
Counter-ions that a name gives are not always drawn. ± gives the standard deviation of the averaged measurements.

Legend:
[1] = test system: Saccharomyces cerevisiae BY4741 SeMeCo community; assay: mean cell size (pixel area) (pixels); higher = larger cells; settings: 10 µM; 24 h; SM minimal medium
How it was run: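 Mean cell pixel area per well was determined by automated confocal microscopy with Harmony analysis of paraformaldehyde-fixed cells. The cells, a Saccharomyces cerevisiae BY4741 community of four plasmids that each complement one auxotrophy and carry a fluorescent marker, were incubated for 24 h with drug at a final 10 µM in SM medium in 384-well plates. Numbers are averaged over 3 replicates. Same SeMeCo high-content imaging drug screen: Selleck FDA-approved drugs at 10 µM, 24 h in SM medium, 384-well plates, 3 replicates.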

[2] = test system: Saccharomyces cerevisiae BY4741 SeMeCo community; assay: z-score of prototroph abundance vs DMSO median; higher = larger share of this subpopulation than in DMSO controls; settings: 10 µM; 24 h; SM minimal medium; subpopulation (auxotrophy): Prototroph
How it was run: (§1)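 A community of Saccharomyces cerevisiae BY4741 was built from four plasmids that each restored one auxotrophy and encoded a distinct fluorescent protein. Pre-grown overnight to OD600 1.0 and diluted to 0.3, it was dispensed at 70 µl into 384-well plates acoustically predosed with library drugs for a final 10 µM, and grown 24 h in minimal SM medium. Cells were then paraformaldehyde-fixed and imaged by automated confocal microscopy. Thresholds and autofluorescence correction came from single-auxotroph fluorescent strains, and each subpopulation's abundance was scored as a z-score relative to the vehicle-well median.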

[3] = test system: Saccharomyces cerevisiae BY4741 SeMeCo community; assay: z-score of subpopulation abundance vs DMSO median, subpopulation auxotrophic for M; higher = larger share of this subpopulation than in DMSO controls; settings: 10 µM; 24 h; SM minimal medium; subpopulation (auxotrophy): M
How it was run: as §1

[4] = test system: Saccharomyces cerevisiae BY4741 SeMeCo community; assay: z-score of subpopulation abundance vs DMSO median, subpopulation auxotrophic for U; higher = larger share of this subpopulation than in DMSO controls; settings: 10 µM; 24 h; SM minimal medium; subpopulation (auxotrophy): U
How it was run: as §1

[5] = test system: Saccharomyces cerevisiae BY4741 SeMeCo community; assay: z-score of subpopulation abundance vs DMSO median, subpopulation auxotrophic for H; higher = larger share of this subpopulation than in DMSO controls; settings: 10 µM; 24 h; SM minimal medium; subpopulation (auxotrophy): H
How it was run: as §1

[6] = test system: Saccharomyces cerevisiae BY4741 SeMeCo community; assay: z-score of subpopulation abundance vs DMSO median, subpopulation auxotrophic for LM; higher = larger share of this subpopulation than in DMSO controls; settings: 10 µM; 24 h; SM minimal medium; subpopulation (auxotrophy): LM
How it was run: as §1

[7] = test system: Saccharomyces cerevisiae BY4741 SeMeCo community; assay: z-score of subpopulation abundance vs DMSO median, subpopulation auxotrophic for HM; higher = larger share of this subpopulation than in DMSO controls; settings: 10 µM; 24 h; SM minimal medium; subpopulation (auxotrophy): HM
How it was run: as §1

[8] = test system: Saccharomyces cerevisiae BY4741 SeMeCo community; assay: z-score of subpopulation abundance vs DMSO median, subpopulation auxotrophic for HU; higher = larger share of this subpopulation than in DMSO controls; settings: 10 µM; 24 h; SM minimal medium; subpopulation (auxotrophy): HU
How it was run: as §1

[9] = test system: Saccharomyces cerevisiae BY4741 SeMeCo community; assay: z-score of subpopulation abundance vs DMSO median, subpopulation auxotrophic for UM; higher = larger share of this subpopulation than in DMSO controls; settings: 10 µM; 24 h; SM minimal medium; subpopulation (auxotrophy): UM
How it was run: as §1

[10] = test system: Saccharomyces cerevisiae BY4741 SeMeCo community; assay: z-score of subpopulation abundance vs DMSO median, subpopulation auxotrophic for HL; higher = larger share of this subpopulation than in DMSO controls; settings: 10 µM; 24 h; SM minimal medium; subpopulation (auxotrophy): HL
How it was run: as §1

[11] = test system: Saccharomyces cerevisiae BY4741 SeMeCo community; assay: z-score of subpopulation abundance vs DMSO median, subpopulation auxotrophic for HLU; higher = larger share of this subpopulation than in DMSO controls; settings: 10 µM; 24 h; SM minimal medium; subpopulation (auxotrophy): HLU
How it was run: as §1

[12] = test system: Saccharomyces cerevisiae BY4741 SeMeCo community; assay: z-score of subpopulation abundance vs DMSO median, subpopulation auxotrophic for HLM; higher = larger share of this subpopulation than in DMSO controls; settings: 10 µM; 24 h; SM minimal medium; subpopulation (auxotrophy): HLM
How it was run: as §1

[13] = test system: Saccharomyces cerevisiae BY4741 SeMeCo community; assay: z-score of subpopulation abundance vs DMSO median, subpopulation auxotrophic for LUM; higher = larger share of this subpopulation than in DMSO controls; settings: 10 µM; 24 h; SM minimal medium; subpopulation (auxotrophy): LUM
How it was run: as §1

[14] = test system: Saccharomyces cerevisiae BY4741 SeMeCo community; assay: z-score of subpopulation abundance vs DMSO median, subpopulation auxotrophic for HLUM; higher = larger share of this subpopulation than in DMSO controls; settings: 10 µM; 24 h; SM minimal medium; subpopulation (auxotrophy): HLUM
How it was run: as §1

[15] = test system: Saccharomyces cerevisiae BY4741 SeMeCo community; assay: z-score of subpopulation abundance vs DMSO median, subpopulation auxotrophic for L; higher = larger share of this subpopulation than in DMSO controls; settings: 10 µM; 24 h; SM minimal medium; subpopulation (auxotrophy): L
How it was run: as §1

[16] = test system: Saccharomyces cerevisiae BY4741 SeMeCo community; assay: z-score of subpopulation abundance vs DMSO median, subpopulation auxotrophic for LU; higher = larger share of this subpopulation than in DMSO controls; settings: 10 µM; 24 h; SM minimal medium; subpopulation (auxotrophy): LU
How it was run: as §1

[17] = test system: Saccharomyces cerevisiae BY4741 SeMeCo community; assay: z-score of subpopulation abundance vs DMSO median, subpopulation auxotrophic for HUM; higher = larger share of this subpopulation than in DMSO controls; settings: 10 µM; 24 h; SM minimal medium; subpopulation (auxotrophy): HUM
How it was run: as §1

Structure (SMILES) | mean cell size [1] | z-score of prototroph abundance [2] | z-score of subpopulation abundance [3] | z-score of subpopulation abundance [4] | z-score of subpopulation abundance [5] | z-score of subpopulation abundance [6] | z-score of subpopulation abundance [7] | z-score of subpopulation abundance [8] | z-score of subpopulation abundance [9] | z-score of subpopulation abundance [10] | z-score of subpopulation abundance [11] | z-score of subpopulation abundance [12] | z-score of subpopulation abundance [13] | z-score of subpopulation abundance [14] | z-score of subpopulation abundance [15] | z-score of subpopulation abundance [16] | z-score of subpopulation abundance [17]
COc1ccc2cc([C@H](C)C(=O)O)ccc2c1 [Naproxen Sodium] | 12.84 ± 0.07 | 1.33 | 0.17 | -1.01 | -0.42 | -0.16 | -0.61 | -1.5 | -2.49 | 0.47 | 0 | 0.18 | -0.75 | -0.52 | – | – | –
CC(C)[C@H](N)C(=O)OCC(CO)OCn1cnc2c(=O)[nH]c(N)nc21 (stereo partly drawn) [Valganciclovir HCl] | – | 0.56 | -0.49 | -0.54 | 0.09 | – | – | – | -0.83 | -0.43 | -0.52 | – | 0.07 | – | 0.28 | – | –
CC(C)C(=O)Oc1ccc(CO)cc1[C@H](CCN(C(C)C)C(C)C)c1ccccc1 [Fesoterodine Fumarate] | 12.3 ± 0.21 | 0.94 | 0 | – | -1.08 | -0.9 | -0.41 | – | -0.82 | -0.27 | -0.16 | -1 | -0.22 | -1.13 | -0.39 | – | –
Cc1c(-c2ccc(O)cc2)n(Cc2ccc(OCCN3CCCCCC3)cc2)c2ccc(O)cc12 [Bazedoxifene Acetate] | 12.6 ± 0.073 | – | 0.99 | -0.25 | – | -0.35 | 0.8 | – | 0.36 | -0.12 | 0.21 | – | 0.65 | -0.3 | -0.2 | – | –
Cc1ccnc(NS(=O)(=O)c2ccc(N)cc2)n1 [Sulfamerazine] | – | -1.15 | 1.32 | -0.62 | 0.49 | 0.88 | 2 | -0.3 | 0.45 | 0.86 | 0.89 | 0.7 | 0.98 | 0.45 | 1.54 | – | –
c1cnc2cc3c(cc2n1)[C@@H]1CNC[C@H]3C1 [Varenicline Tartrate] | 12.1 ± 0.23 | 0.71 | – | -0.22 | 0.28 | 0.09 | -0.22 | -0.05 | -0.54 | 0.16 | -0.4 | 0.76 | -0.39 | 0.16 | -0.32 | -0.66 | -0.72
COc1ccc(Cl)cc1C(=O)NCCc1ccc(S(=O)(=O)NC(=O)NC2CCCCC2)cc1 [Glyburide (Glibenclamide)] | – | – | -0.21 | -0.59 | 0.81 | 1.74 | – | – | -0.02 | 1.09 | 0.43 | -0.04 | 1.11 | – | 1.58 | – | -0.09
CN1CC(=O)N2[C@H](c3ccc4c(c3)OCO4)c3[nH]c4ccccc4c3C[C@@H]2C1=O [Tadalafil] | – | – | 0.2 | -1.35 | 0.35 | 3.43 | 0.83 | -0.74 | – | – | 0.4 | 1.64 | – | – | 1.85 | – | 0.54
